This is a sample that favours compounds with a hit; in the whole collection about 3.1% have one here.
Vif-A3G inh: Vif-A3G binding inhibition; HeLa A3G-eYFP + Vif (tagged APOBEC3G with the HIV-1 protein that degrades it), YFP fluorescence, overnight; Potency, µM (series often up to 46.1 µM), without a hit: at the highest dose activity, negative = active, usual class: inhibitors; hit rate 0.076% among 410,000; AID 602310; further: potency means the concentration at half of the fitted maximal effect; on the % scale 0 is the no-effect control and ±100 the full control effect; nearly all actives have a fitted effect of over 60% in size
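Read-out is eYFP fluorescence (Ex 488/Em 500-530) from Vif-expressing HeLa A3G-eYFP cells; more signal means A3G escaped Vif-mediated degradation. Cells plated overnight, compound pinned in, incubated overnight at 37 deg C.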
VDR inh: blocks the human vitamin D receptor; hit rate 0.93% among 400,000; Potency, µM, for the others: max response, negative = inhibition, hits mostly inhibitors; P11473; VDR-SRC2-3 peptide fluorescence polarization, 2 h; AID 504847; further: potency means the concentration at half of the fitted maximal effect; on the % scale 0 is the no-effect control and ±100 the full control effect
Target sequence (P11473 whole entry, looked up): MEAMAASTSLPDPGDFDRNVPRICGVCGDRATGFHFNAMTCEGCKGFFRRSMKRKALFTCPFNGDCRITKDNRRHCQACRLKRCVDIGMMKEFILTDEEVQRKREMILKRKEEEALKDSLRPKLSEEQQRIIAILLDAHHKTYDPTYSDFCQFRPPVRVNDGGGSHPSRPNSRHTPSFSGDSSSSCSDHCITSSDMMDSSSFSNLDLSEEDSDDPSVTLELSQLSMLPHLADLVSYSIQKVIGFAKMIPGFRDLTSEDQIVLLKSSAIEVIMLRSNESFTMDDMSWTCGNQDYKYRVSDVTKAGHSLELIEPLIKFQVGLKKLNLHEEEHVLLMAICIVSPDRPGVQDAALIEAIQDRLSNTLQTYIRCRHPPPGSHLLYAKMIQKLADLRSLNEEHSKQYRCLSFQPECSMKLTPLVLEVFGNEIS
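Measured by FP: displacement of SRC2-3 coactivator peptide from VDR by library compounds, following a two-hour ambient incubation.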
TSHR antagonist: blocks TSH signaling through the human TSH receptor | TSHR-expressing cells, TSH-stimulated cAMP HTRF, 2 h; stronger effect = lower value | activity change, negative = inhibition, % at 11.5 µM | hit rate 0.2% among 330,000;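 active means activity change below a set negative limit, meaning inhibition stronger than a set level, cut at about -70% in these data; inconclusive means activity change between two set negative limits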; further: on the % scale 0 is the no-effect control and ±100 the full control effect
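Competitive HTRF cAMP read-out (cryptate anti-cAMP antibody, cAMP-d2; 30 min, room temperature) in freshly harvested TSHR cells. Compounds added before TSH at EC80 (4nM final), followed by 2 hours' incubation at 37 deg C.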
PLK1 PBD block: PLK1 (human) polo-box domain binding inhibition | Plk1 PBD binding of FITC phosphopeptide, fluorescence polarization | Potency, µM, for inactives: max response, negative = inhibition, usual class: inhibitors | hit rate 2.8% among 360,000 | AID 720504; further: potency means the concentration at half of the fitted maximal effect; series mostly up to about 57 µM; on the % scale 0 is the no-effect control and ±100 the full control effect; nearly all actives have a fitted effect of over 65% in size
Vif-A3F inh: Vif-A3F binding inhibition | HeLa A3F-eYFP + Vif (tagged APOBEC3F with the HIV-1 protein that degrades it), YFP fluorescence increase | Potency, µM (doses to about 46.1 µM), for inactives: top-dose activity, negative = active | hit rate 0.2% among 390,000; further: potency means the concentration at half of the fitted maximal effect; % of control where 0% means no effect; nearly all actives have a fitted effect of over 65% in size
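HeLa cells stably expressing A3F-eYFP plus Vif, plated and incubated overnight at 37 deg C, then exposed to compounds overnight at 37 deg C. Blocked degradation read as raised yellow fluorescence (Ex 488/Em 500-530).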
Active calls of the source: *. Unless noted, the call rests on the fitted dose curve; in most records, active means well fitted curve in the direction sought with a large enough effect; inconclusive means small, poorly fitted or top-dose-only effect, or another doubt; inactive means no such curve, though single readings can be large; an effect the other way counts as inactive or inconclusive.

For CC(N)(C(=O)O)c1ccc(S(=O)(=O)O)cc1 (configuration not stated) the results were VDR inh 9%.
For Cn1c(=O)oc2cc(S(=O)(=O)N3CCCC(C(=O)NCCc4ccc(Cl)cc4)C3)ccc21 (configuration not stated) the results were Vif-A3G inh 1%, VDR inh -8% and Vif-A3F inh 0%.
Screening O=C1C(=O)N(CCCN2CCOCC2)C(c2ccc(Cl)cc2)/C1=C(\O)c1ccc2c(c1)OCCO2 (configuration not stated) returned Vif-A3G inh -5%, VDR inh inconclusive, TSHR antagonist -5, PLK1 PBD block 24µM* and Vif-A3F inh 7%.
`CCc1nn(CCCC(=O)NCc2ccc(OC(C)C)cc2)c(=O)c2cc3occc3n12` gave Vif-A3G inh inconclusive, VDR inh 15%, TSHR antagonist -4, PLK1 PBD block -22% and Vif-A3F inh -27%.
For COc1cc(C(=S)N2CCOCC2)ccc1OS(=O)(=O)c1ccccc1[N+](=O)[O-] the results were Vif-A3G inh 0%, VDR inh -20%, TSHR antagonist -7, PLK1 PBD block 15µM* and Vif-A3F inh 1%.
Screening COC(=O)c1ccccc1NC(=O)NCCc1c(C)nn(C)c1C returned Vif-A3G inh -6%, VDR inh 9% and Vif-A3F inh -1%.
For CCOc1ccc(N/C=C/C(=O)c2ccc(OC)c(OC)c2)cc1 the results were Vif-A3G inh 0%, VDR inh 7%, TSHR antagonist 0, PLK1 PBD block 9% and Vif-A3F inh -7%.
`CCOC(=O)/C(C#N)=C\c1ccc(OC)c(OC)c1` gave Vif-A3G inh 1%, VDR inh 0%, TSHR antagonist -3, PLK1 PBD block -16% and Vif-A3F inh 3%.
Screening CC(C)N(C(=O)[C@H]1C[C@H](CC(=O)NC(C)(C)C)C(=O)N2CCc3c([nH]c4cc(-c5ccco5)ccc34)[C@]12C)C(C)C returned Vif-A3G inh 2%, VDR inh inconclusive, TSHR antagonist 1, PLK1 PBD block 21µM* and Vif-A3F inh -25%.
Screening C=CCn1c(SCC(=C)C)nc2c1c(=O)[nH]c(=O)n2C returned Vif-A3G inh 6%, VDR inh -7%, TSHR antagonist -6, PLK1 PBD block inconclusive and Vif-A3F inh 4%.
Cc1coc(C)c1C(=O)CC1(O)C(=O)N(Cc2ccccc2)c2ccccc21 (configuration not stated) was read as Vif-A3G inh -10%, VDR inh -23% and PLK1 PBD block 27µM*.
COc1ccccc1/C=C/c1nc(S(=O)(=O)c2ccccc2)c(NCCN(C)C)o1 was read as Vif-A3G inh 0%, VDR inh inconclusive, TSHR antagonist 37, PLK1 PBD block 30µM* and Vif-A3F inh 1%.
`N#Cc1c(/N=C/c2ccc(-c3ccccc3C(=O)O)o2)sc2c1CCCC2` gave Vif-A3G inh 0%, VDR inh -14%, TSHR antagonist 4, PLK1 PBD block 38µM* and Vif-A3F inh 8%.
For CCc1ccc(S(=O)(=O)/N=C2\C=C(Nc3ccc(C(=O)O)cc3)C(=O)c3ccccc32)cc1 the results were Vif-A3G inh 0%, VDR inh 4%, TSHR antagonist -41, PLK1 PBD block -17% and Vif-A3F inh 2%.
`Oc1c(CN2CCOCC2)cc(CN2CCOCC2)c(O)c1O` gave Vif-A3G inh 2%, VDR inh 20µM*, PLK1 PBD block 1.7µM* and Vif-A3F inh -16%.
`CC(C)(C)OC(=O)N1CC=C2C(C#N)=C(N)C(C#N)(C#N)C(c3cccs3)C2C1` (configuration not stated) gave Vif-A3G inh -29%, VDR inh 35µM*, TSHR antagonist -1, PLK1 PBD block -17% and Vif-A3F inh 0%.
Screening COc1cccc(C(c2c(C)[nH]n(-c3ccccc3)c2=O)c2c(C)[nH]n(-c3ccccc3)c2=O)c1O returned Vif-A3G inh -1%, VDR inh inconclusive, TSHR antagonist -7, PLK1 PBD block 21µM* and Vif-A3F inh -15%.
O=C(CSc1c2c(nc3cc(Cl)ccc13)CCCC2)N1CCN(c2ccccc2F)CC1 was read as Vif-A3G inh 0%, VDR inh inconclusive and Vif-A3F inh 1%.
Screening COc1ccc(CCNc2ncnc3c2oc2ccccc23)cc1OC returned Vif-A3G inh -11%, VDR inh 0%, TSHR antagonist -80*, PLK1 PBD block -6% and Vif-A3F inh -3%.
`O=C(NCc1ccco1)c1ccc(N2CCCCC2)c([N+](=O)[O-])c1` gave Vif-A3G inh -1%, VDR inh -20%, TSHR antagonist -7, PLK1 PBD block -9% and Vif-A3F inh -24%.
Screening CC(=O)c1ccc(-c2ccc(C3C4C=CCCC4(C)C(=O)N3Cc3ccccc3)c(F)c2)cc1 (configuration not stated) returned Vif-A3G inh 4% and VDR inh -12%.
`O=C(Nc1nnc(C2CC2)s1)c1ccc(Cl)c(S(=O)(=O)N2CCc3ccccc3C2)c1` gave Vif-A3G inh 0%, VDR inh 3%, TSHR antagonist -90*, PLK1 PBD block 0% and Vif-A3F inh -10%.
For C=CCNC(=S)Nc1ccc(Cl)cc1 the results were Vif-A3G inh -2%, VDR inh -1%, TSHR antagonist 8, PLK1 PBD block 13µM* and Vif-A3F inh 4%.
Screening CCOc1ccc(-c2cc(NC(=O)c3ccccc3)c(C(=O)OC)s2)cc1 returned Vif-A3G inh 0%, VDR inh 9% and Vif-A3F inh 5%.
`CCCOC(=O)c1c(NC(=O)C2C3C=CC(C3)C2C(=O)O)sc2c1CCC(C)C2` (configuration not stated) gave Vif-A3G inh -4%, VDR inh inconclusive, TSHR antagonist 8, PLK1 PBD block 5.3µM* and Vif-A3F inh 1%.
CC(=O)Nc1cc(-c2ccsc2)cn2c(-c3ccc(F)cc3)cnc12 was read as Vif-A3G inh -19% and PLK1 PBD block inconclusive.
`CC1(C)C2CCC1(C)C(OC(=O)C[n+]1ccccc1N)C2` (configuration not stated) gave Vif-A3G inh 5%, VDR inh -11%, TSHR antagonist 8, PLK1 PBD block 0% and Vif-A3F inh 0%.
`Nc1ccccc1NC(=O)c1ccc(CNC(=O)OCc2cccnc2)cc1` gave VDR inh -14%.
Screening Cc1ccc(CCNC(=O)CCCn2c(=O)c3ccccc3n(Cc3ccccc3C)c2=O)cc1 returned Vif-A3G inh -5%, VDR inh -18% and Vif-A3F inh 0%.
Cc1ccc(Oc2cc(NC(=O)CCCn3nc([N+](=O)[O-])cc3C)cc([N+](=O)[O-])c2)cc1 was read as Vif-A3G inh 1%, VDR inh -8%, TSHR antagonist -70*, PLK1 PBD block 2% and Vif-A3F inh -20%.
O=C(COc1ccc2c(c1)OCO2)Nc1nnc(Cc2ccccc2)s1 was read as Vif-A3G inh 1%, VDR inh inconclusive, TSHR antagonist 1, PLK1 PBD block 24µM* and Vif-A3F inh 1%.
`COc1ccc(NC(=O)c2cc(OCCCN(C)C)nn2Cc2ccccc2)cc1` gave VDR inh 9%.
`COc1cc(Cl)ccc1OCc1cc(C(=O)N2CCCCCCC2)no1` gave Vif-A3G inh 1%, VDR inh 15%, TSHR antagonist 24, PLK1 PBD block -15% and Vif-A3F inh 1%.
O=C1CCC[C@@H]2CC(Nc3ccccc3)C[C@@H]3CCN1[C@H]23 (some centres not stated) was read as Vif-A3G inh 3%.
